32 molecules from ChEMBL document CHEMBL3433997, “St. Jude Leishmania screening dataset” (2016) can be followed below.

What all share (type): functional
Experiment [1] has as its target Solute carrier family 2, facilitated glucose transporter member 1 (Homo sapiens) (UniProt P11166). In words: ST_JUDE_LEISH: Cytotoxicity at 2uM final concentration against transgenic Leishmania Mexicana promastigotes LmGLUT1 that are glucose transport deficient and complemented with the human glucose transporter GLUT1. Activity is measured by DNA content using SYBR green in vitro.

Experiment [2] has as its target Hexose transporter 1 (Plasmodium falciparum) (UniProt O97467). In words: ST_JUDE_LEISH: Cytotoxicity at 2uM final concentration against transgenic Leishmania Mexicana promastigotes LmPfHT that are glucose transport deficient and complemented with the Plasmodium falciparum hexose transporter. Activity is measured by DNA content using SYBR green in vitro.
Experiment [3] deals with Glucose transporter (Leishmania mexicana) (UniProt O61059). In words: ST_JUDE_LEISH: Cytotoxicity at 2uM final concentration against transgenic Leishmania Mexicana promastigotes LmGT2 that are glucose transport deficient and complemented with the L. Mexicana glucose transporter 2. Activity is measured by DNA content using SYBR green in vitro.

For orientation: inhibition means the drop in the measured response relative to a control, in per cent.

Chain of Solute carrier family 2, facilitated glucose transporter member 1 (Homo sapiens) (P11166 whole entry): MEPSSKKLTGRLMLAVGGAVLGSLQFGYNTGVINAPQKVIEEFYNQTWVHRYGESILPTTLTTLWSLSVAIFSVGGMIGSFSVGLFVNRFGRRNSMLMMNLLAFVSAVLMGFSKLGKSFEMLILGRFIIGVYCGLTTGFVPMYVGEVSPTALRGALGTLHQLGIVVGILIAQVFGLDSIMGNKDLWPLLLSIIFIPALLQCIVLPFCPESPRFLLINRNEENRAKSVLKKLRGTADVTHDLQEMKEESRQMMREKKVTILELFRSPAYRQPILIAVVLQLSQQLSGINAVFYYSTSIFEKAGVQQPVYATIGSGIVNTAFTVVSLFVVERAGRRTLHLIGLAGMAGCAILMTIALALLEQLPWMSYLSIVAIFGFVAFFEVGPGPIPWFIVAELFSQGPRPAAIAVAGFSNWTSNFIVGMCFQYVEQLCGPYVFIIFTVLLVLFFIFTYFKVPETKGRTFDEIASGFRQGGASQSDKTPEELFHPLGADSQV

For the molecule `CN1CCN(CCCN(Cc2ccc(-c3cccc(CNCc4ccc5c(c4)OCO5)c3)cc2)C(=O)NC2CCCCC2)CC1`, the values for the inhibition in experiment [1], in experiment [2] and in experiment [3] were 4.38%, 1.35% and 0.88%, respectively.
In the same order, the values of `C=CCOc1ccccc1CNCC(O)c1cc(Br)cs1` (stereo unspecified) are 1.55%, 2.37% and 2.43%.
In the same order, the values of `COc1ccc(C(=O)N2CCC3(CC2)C(=O)N(CC(=O)NCC2CCCCC2)CN3c2ccccc2)cc1` are 3.99%, 4.58% and 3.35%.
With `Cc1cccn2c(=O)c3cc(C(=O)NCc4cccnc4)c(=N)n(CCc4ccccc4)c3nc12`, the inhibition in experiment [1] was 3.35%; in experiment [2], 4.08%; in experiment [3] it was 1.6%.
For `O=C(Nc1cccc(CN2CCCN(Cc3cccc(Cl)c3)CC2)c1)c1ccc(-c2ccccc2)cc1`, in that order: 4.82%, 4.23% and 0.66%.
For the molecule `O=C(Nc1ccc2ccccc2n1)c1ccccc1-c1ccccc1`, the inhibition in experiment [1] was -0.59%; in experiment [2] it was 2.19%; in experiment [3], -0.78%.
Consider `COc1cc(NC(=O)c2ccc(-c3ccc(C(C)=O)cc3)s2)ccc1OCCN1CCCC1`, for which the figures for the inhibition in experiment [1], in experiment [2] and in experiment [3] were 0.3%, -0.14% and 1.4%, respectively.
In the same order, the values of `CCNc1cc(C(=O)NC(Cc2ccccc2)C(O)CNC(C)(C)CCCC(C)C)c(F)c(N2CCCS2(=O)=O)c1` (stereo unspecified) are -2.99%, -1.24% and 1.59%.
For `Cc1cc(=NN=Cc2ccccc2F)c2cc(C(F)(F)F)ccc2[nH]1`, in that order: 1.67%, 3.04% and 0.5%.
Regarding `COc1ccc(N2CCN(CCCOc3ccc(NC(=O)c4cc(Cl)cc(Cl)c4)cc3)CC2)c(OC)c1`, the inhibition in experiment [1] was 6.5%; in experiment [2], 5.97%; in experiment [3], 6.22%.
For `Cc1ccccc1Cn1ccc2c3c(N)nc(N)nc3ccc21`, in that order: 92.7%, 87.7% and 81.9%.
For `NC1=NC(CCc2ccccc2)N(c2ccccc2)C(N)=N1` (stereo unspecified), in that order: 10.1%, 9.38% and 9.31%.
In the same order, the values of `COCCCNc1nc2cc(OC)c(OC)cc2c2nc(-c3ccccc3)nn12` are 2.53%, 1.16% and 0.85%.
As for `COc1ccc2nccc([C@@H](O)CN3CCC(NCc4cc5cccc(O)c5[nH]4)CC3)c2c1`, the inhibition was 1.85% in experiment [1], 2.02% in experiment [2] and 3.77% in experiment [3].
For `COc1cc(NCCCNC(=O)c2ccc(Cl)c(Cl)c2)nc2ccccc12`, in that order: 5.42%, 5.69% and 5.08%.
Consider `O=C(C1CCCCC1)N1CCOC(CCN2CCC(c3ccccc3)CC2)(c2ccc(Cl)c(Cl)c2)C1` (stereo unspecified), for which the inhibition in experiment [1] stood at 15.2%; in experiment [2] it was 16.1%; in experiment [3], 13.5%.
As to `COc1cc2c(Nc3cccc(NC(=O)c4ccccc4)c3)ncnc2cc1OCCCN1CCOCC1`, the results for the inhibition in experiment [1], in experiment [2] and in experiment [3] were 0.63%, 2.08% and 0.27%, respectively.
For `CN(C)c1ccc2c(c1)Sc1cc(N(C)C)ccc1N2C(=O)c1cccc(C(=O)O)c1`, in that order: -1.08%, -0.19% and 7.43%.
For `CCC(=O)N(c1ccccc1)C1CCN(CCCC(NC(=O)Nc2cc(C(F)(F)F)cc(C(F)(F)F)c2)c2ccc(Cl)c(Cl)c2)CC1` (stereo unspecified), in that order: -1.01%, 0.47% and 0.22%.
For `CCC(CC)n1c(COC)cc2c3c(N)nc(N)nc3ccc21`, in that order: 33.6%, 51.1% and 37.3%.
As to `Cc1ccc(Nc2nccc(N(C)c3ccc4c(c3)nc(NC(=O)Cc3ccc(Cl)c(Cl)c3)n4C)n2)cc1S(N)(=O)=O`, the values for the inhibition in experiment [1], in experiment [2] and in experiment [3] were 6.81%, 11.6% and 5.64%, respectively.
`Cc1ccc(Nc2nccc(Nc3ccc4c(C)n[nH]c4c3)n2)cc1F`: the inhibition in experiment [1] was 3.22%; in experiment [2], 4.19%; in experiment [3], 1.7%.
For `CC(=O)Nc1ccc(C(=O)Nc2cccc(-c3ccc(-c4nc5cccc(C)c5[nH]4)cc3)c2)cn1`, in that order: 4.86%, 4.51% and 4.91%.
In the case of `O=C(C=Cc1ccc(Cl)c(Cl)c1)NCCCCCN1CCCC(CCCNC(=O)c2sc3ccccc3c2Cl)C1` (stereo unspecified), the results for the inhibition in experiment [1], in experiment [2] and in experiment [3] were 2.3%, 1.22% and -0.49%, respectively.
Consider `CCCOc1cccc(C(=O)N[C@@H](Cc2ccccc2)[C@H](O)CNCc2cccc(OC)c2)c1`, for which the inhibition in experiment [1] is 0.22%; in experiment [2], 0.92%; in experiment [3] it was -3.25%.
Take `CCC1CN(S(=O)(=O)c2ccc3c(c2)NC(=O)CC(=O)N3)c2cc(Cl)ccc2O1` (stereo unspecified): the inhibition was determined as 2.65% in experiment [1], 2.92% in experiment [2] and 3.29% in experiment [3].
In the same order, the values of `CCC1N=C(N)N=C(N)N1OCc1cccc2ccccc12` (stereo unspecified) are 1.74%, 0.62% and 1.16%.
For `O=C(Cc1ccccc1)NC(c1ccco1)c1cc(Cl)c2cccnc2c1O` (stereo unspecified), in that order: -0.34%, -0.27% and -0.18%.
In the same order, the values of `CCc1cn2c3c(cc(C(=O)N[C@@H](Cc4ccccc4)[C@H](O)CNC(C)(C)c4cccc(OC)c4)cc13)N(C)S(=O)(=O)C2` are 1.01%, 1.91% and 0.96%.
Consider `CCCCCCCCCCNCC(O)c1ccc(O)c(C(=O)OC)c1` (stereo unspecified), for which the inhibition in experiment [1] is -0.21%; in experiment [2], 1.42%; in experiment [3], 0.52%.
For `NS(=O)(=O)c1ccc(Nc2nccc(-c3c(-c4cccc(NC(=O)c5c(F)cccc5F)c4)nn4ccccc34)n2)cc1`, in that order: 11.8%, 14.8% and 8.76%.
In the same order, the values of `CN(C)CCOc1ccc(NC(=O)NC(C)(C)c2nc(-c3ccc(Cl)c(O)c3)c(-c3ccncc3)[nH]2)cc1` are -2.42%, -2.62% and -2.59%.
